SENP8 block-1 – blocks the human protease SENP8. Q96LD8. purified SENP8, Z-RLRGG-aminoluciferin cleavage, luminescence. inhibition, % at 10 µM. actives 1.2% (n = 330,000). AID 2540; in the data active = inhibition above about 50%
SENP8 block-2 – blocks human SENP8 cleavage of Nedd8 substrate; Q96LD8; recombinant SENP8, Nedd8 substrate fluorescence; inhibition, % at 20 µM; actives 0.64% (n = 360,000); in the data active = inhibition mostly above about 40%, no sharp cut-off; inactive = mostly below about 27%
SENP7 block – inhibitors of human SENP7 protease. recombinant SENP7, Z-RLRGG-aminoluciferin luminescence, 40 min. Q9BQF6. actives 1.5% (n = 330,000). inhibition, % at 5 µM;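 active = inhibition above about 50% at the single test dose, limit read from the data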
HSP90 refold inh – HSP90 refolding inhibition in rabbit reticulocyte lysate. inhibition, % at 5.6 µM. AID 1789. actives 0.91% (n = 290,000). luciferase refolding luminescence, 3 h;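 active = inhibition above the screen-wide mean plus 3 SD, computed separately per campaign, cut at about 16% in these data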;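 note: inhibitors lower the luminescence because luciferase stays unfolded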
SENP6 inh – inhibitors of human SENP6 protease | Q9GZR1 | Recombinant SENP6 catalytic domain, aminoluciferin luminescence | inhibition, % at 10 µM | actives 1.8% (n = 330,000);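 active = inhibition above about 50% at the single tested dose, limit read from the data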
Target sequence (Q9GZR1 628-1112 limits assumed): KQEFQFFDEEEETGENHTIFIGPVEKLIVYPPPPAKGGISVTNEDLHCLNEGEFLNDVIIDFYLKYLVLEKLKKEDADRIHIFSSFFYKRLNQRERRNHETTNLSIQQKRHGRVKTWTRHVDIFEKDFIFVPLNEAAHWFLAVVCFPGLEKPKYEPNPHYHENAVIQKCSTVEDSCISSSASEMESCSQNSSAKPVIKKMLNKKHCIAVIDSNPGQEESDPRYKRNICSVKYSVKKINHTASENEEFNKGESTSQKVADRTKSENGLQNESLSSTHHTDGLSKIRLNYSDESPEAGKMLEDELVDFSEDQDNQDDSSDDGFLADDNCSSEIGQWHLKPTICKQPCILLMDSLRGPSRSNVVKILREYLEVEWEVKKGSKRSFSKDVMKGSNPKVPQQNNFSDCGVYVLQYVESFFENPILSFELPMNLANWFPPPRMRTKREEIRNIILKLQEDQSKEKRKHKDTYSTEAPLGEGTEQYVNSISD
SENP8 inh conf – confirmation of human SENP8 protease inhibitors; inhibition, % at 25 µM; purified SENP8, Nedd8-AMC/pro-Nedd8 cleavage fluorescence, 30 min; actives 15% (n = 1,400); AID 624319; shares compounds with SENP8 block-2; in the data active = inhibition mostly above about 39%, no sharp cut-off; inactive = mostly below about 34%
Hits are given with their value; . = inactive; / = no result given. Shown are actives, neighbours in structure and some others; about 2.7% of the full set was active somewhere.

SMILES | SENP8 block-1 | SENP8 block-2 | SENP7 block | HSP90 refold inh | SENP6 inh | SENP8 inh conf
CCOC(=O)Cc1csc(NC(=O)COc2ccc3c(c2)CCC3)n1 | . | . | . | . | . | /
CC1(C)[N+]([O-])=C2C(=[N+]([O-])C1(C)C)c1ccccc1/C2=N\O | . | 48 | . | . | . | .
CC(=O)c1cccc(-c2cnc3c(NC=O)cc(-c4ccc(C(=O)N5CCOCC5)cc4)cn23)c1 | / | . | / | / | / | /
Cc1ccc(N=C2N=C(N)c3ccccc32)c(C)c1 | . | 42 | . | . | . | .
Cc1ccc([C@@H]2[C@@H]3C(=O)N(C)C(=O)[C@@H]3[C@]3(Cc4ccccc4)C(=O)N(CCO)CC(=O)N23)o1 | . | . | . | . | . | /
C[C@H]1CN([C@@H](C)CO)C(=O)CCCn2nncc2CO[C@@H]1CN(C)C(=O)c1ccc(N2CCN(C)CC2)cc1 | / | 50 | / | / | / | .
COC(=O)c1cccc(NC(=O)c2cnoc2C)c1 | . | . | . | . | . | /
COC/C=C/C1=CC2=CC(=O)C(C)(OC(=O)c3cnc4ccccc4n3)C(=O)C2=CN1CCCOC(C)C (configuration not stated) | . | 44 | . | / | . | .
CCN(CC)c1ccc(C=Nc2ccc(N(C)C)cc2)c(O)c1 | . | 52 | . | . | . | .
Cc1nnnn1/C(=C\c1ccccc1)C(=O)OCC(=O)Nc1ccc(Cl)cc1F | . | . | . | / | . | /
Cn1cccc1CNC(=S)Nc1ccccc1Cl | . | 40 | . | . | . | .
COCC(C)n1c(C)cc(C(=O)COC(=O)CNC(=O)c2ccccc2)c1C (configuration not stated) | . | . | . | . | . | /
O=C(COC(=O)/C=C/c1ccccc1)NC1CC1 | . | . | . | / | . | /
COc1ccc(N/C=C/c2nc(SC)nnc2C)cc1 | . | 36 | . | . | . | .
Cc1ccc(NNC(=O)c2c(C)noc2C)cc1Cl | . | 54 | . | . | . | .
CCOc1cccc(/C=C/c2ccc3cccc(O)c3n2)c1OC | . | . | . | . | . | /
O=c1cc(CO)[nH]cc1OCc1ccccc1 | . | 46 | . | . | . | .
O=C(O)c1c2c(nc3ccccc13)/C(=C/c1ccc(OC(F)F)cc1)CCC2 | . | . | . | . | . | /
COCc1cc([C@@H]2C[C@H]3CN(c4ccccc4)C(=O)[C@]34CCCN24)ccc1OC | . | 42 | . | . | . | .
Cc1ccc2[nH]c3c(c2c1)CCN(C)C3 | . | . | . | . | . | /
Nc1nnnn1/N=C/c1ccccc1 | . | . | . | . | . | /
COc1cccc(NC(=S)NN=C2CCC(C(C)(C)C)CC2)c1 (configuration not stated) | . | 47 | . | . | . | .
Cc1ccnc(Nc2nc(-c3ccc(O)c(O)c3)cs2)c1 | . | . | . | . | . | /
CC(=O)N(c1ccccc1C)C1CCCC1 | . | . | . | . | . | /
CC1CCN(c2ccc(C(=O)NCc3ccco3)cc2[N+](=O)[O-])CC1 | . | 42 | . | . | . | .
SMILES | SENP8 block-1 | SENP8 block-2 | SENP7 block | HSP90 refold inh | SENP6 inh | SENP8 inh conf
O=C(CN(Cc1ccco1)C(=O)CNS(=O)(=O)c1ccc(F)cc1)NCc1ccccc1 | . | . | . | . | . | /
CCOC(=O)CC(=O)Nc1ccc(C)cc1 | . | 40 | . | . | . | .
CC1CCCC/C1=N/Nc1ccc([N+](=O)[O-])cc1[N+](=O)[O-] (configuration not stated) | . | 47 | . | . | . | .
CC(=O)n1c2ccccc2c2ccccc21 | . | . | . | . | . | /
COc1nc(/C=C/N(C)C)c([N+](=O)[O-])c(OC)n1 | . | 43 | . | . | . | .
CCS(=O)(=O)NCc1csc(-c2ccccc2)n1 | . | . | . | . | . | /
CCOC(=O)/C(=N/Nc1ccccc1)N1CCCc2ccccc21 | . | 43 | . | . | . | .
O=[N+]([O-])c1ccc(N2CCCC2)cc1NC(c1ccccc1)c1ccccc1 | . | 56 | . | . | . | .
COc1ccccc1N(CC(=O)NC1CCCC1)C(=O)c1csnn1 | . | 45 | . | . | . | .
CC1(OC(=O)CCc2ccccc2)C(=O)C=C2C=C3CCCN3C=C2C1=O (configuration not stated) | . | 55 | . | / | . | 43
CCc1nnc(NC(=O)C2CCC2)s1 | . | . | . | . | . | /
CCN1CCN(c2ccc(S(=O)(=O)N3CCOCC3)cc2NC(=O)c2ccc(C)cc2C)CC1 | . | . | . | / | . | /
CCOC(=O)C1CCN(C(=O)Nc2ccc3oc(C)nc3c2)CC1 | . | 46 | . | . | . | .
O=C1CC(CC(=O)N/N=C/c2ccccc2[N+](=O)[O-])=NN1 | . | 40 | . | . | . | .
Oc1ccc(-c2csc(Nc3cccc4ccccc34)n2)cc1O | . | . | . | . | . | /
CCOC(=O)N1CCN(Cc2nc(CC3CC3)no2)CC1 | . | . | . | . | . | /
CC(=O)n1cc(CO)c2ccccc21 | . | 45 | . | . | . | .
Cc1cccc(C(=O)NC2C(=O)NNC2c2ccc(Cl)cc2)c1 (configuration not stated) | . | 44 | . | . | . | .
COC(=O)CCCC1=CC2=CC(=O)C(C)(OC(=O)c3cccs3)C(=O)C2=CN1CCCCO (configuration not stated) | . | 53 | . | / | . | 56
COc1c(O)cc2c(c1O)[C@@H]1O[C@H](CO)[C@@H](O)[C@H](O)C1OC2=O (some centres not stated) | . | 43 | . | / | . | .
CN(C)c1ccc(N2CN=C3SCC(=O)N3C2)cc1 | . | 52 | . | . | . | .
CC(=O)[C@@H]1[C@@H]2C(=O)N(c3ccc(F)c(Cl)c3)C(=O)[C@@H]2C2c3ccccc3C=CN21 (some centres not stated) | . | / | . | . | . | /
COc1ccc(-n2c(C)cc(SC)c(C(C)=O)c2=S)cc1 | . | . | . | . | . | /
Cc1ccc(NC(=O)CN2CCc3cc4c(cc3C2)OCCCO4)cc1 | . | 43 | . | . | . | .
CCOc1ccc(OCC(=O)Nc2ccc(S(=O)(=O)Nc3cc(C)nc(C)n3)cc2)cc1 | . | 42 | . | . | . | .
C/C(=N\Nc1ccc(S(N)(=O)=O)cc1[N+](=O)[O-])c1ccco1 | . | 48 | . | . | . | .
Nc1ccc(C(=O)NN2C(=O)[C@H](Cl)C2c2ccc(Cl)cc2)cc1 (some centres not stated) | / | . | / | / | / | /
COc1cccc(/C=N/NC(=O)CNC(=O)c2cccs2)c1O | . | . | . | . | . | /
O=C(NCc1cccnc1)c1nnc(Cc2ccc(F)cc2)o1 | . | . | . | / | . | /
Nc1nc(COC(=O)c2ccc3c(c2)OCCO3)nc(Nc2ccccc2)n1 | . | . | . | / | . | /
